According to PubChem BioAssay (NCI):
The panel holds about 79,000 compounds, 15% with a hit somewhere; the sample as a whole holds those more often. Unmarked numbers belong to inactive results. Activity calls are given as the source filed them. Rule as the data show it: active = growth inhibition above about 70%; inactive = the rest.

Assays:
[1] = NCI Yeast Anticancer Drug Screen. Data for the rad52 strain (AID 147);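 also: 0% = growth of vehicle-treated control cultures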; conditions: S. cerevisiae rad52 mutant growth inhibition, hits give high values
How it was run: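 Vehicle-treated cultures served as the reference for growth inhibition of compound-exposed yeast bearing a DNA repair mutation.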

[2] = NCI Yeast Anticancer Drug Screen. Data for the wt1 strain (AID 149);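 also: 0% = growth of vehicle-treated wt1 cultures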; conditions: S. cerevisiae wt1 strain (SPY 50644) growth inhibition, hits give high values
How it was run: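 Measured: growth of wt1 yeast under compound versus vehicle treatment, reported as inhibition.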

[3] = NCI Yeast Anticancer Drug Screen. Data for the rad50EPP+ strain (AID 151);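 also: 0% = growth of vehicle-treated control cultures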; conditions: S. cerevisiae rad50 mutant strain, hits give high values
How it was run: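 In this screen, rad50EPP+ yeast were exposed to compounds. Growth inhibition was scored against vehicle-treated controls.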

[4] = NCI Yeast Anticancer Drug Screen. Data for the mgt1 strain (AID 153); conditions: S. cerevisiae mgt1 mutant growth inhibition, hits give high values
How it was run: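 mgt1 strain exposed; growth vs vehicle control recorded as inhibition.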

[5] = NCI Yeast Anticancer Drug Screen. Data for the rad50 strain (AID 155);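 also: 0% = growth of vehicle-only cultures of the same strain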; conditions: S. cerevisiae rad50 strain growth inhibition, hits give high values
How it was run: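 Growth of the mutant yeast was measured after compound exposure and referenced to vehicle-treated cultures.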

[6] = NCI Yeast Anticancer Drug Screen. Data for the mec2-1 strain (AID 157); conditions: S. cerevisiae mec2-1 strain, hits give high values
How it was run: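 Vehicle-treated cultures served as reference for growth inhibition of compound-exposed mec2-1 yeast.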

[7] = NCI Yeast Anticancer Drug Screen. Data for the rad14 strain (AID 159);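 also: 0% = growth of vehicle-treated control cultures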; conditions: S. cerevisiae rad14 strain growth inhibition, hits give high values
How it was run: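 Here, inhibition of yeast growth was measured after compound exposure, using a strain with a genetic defect in DNA damage repair and vehicle-treated cultures as the reference.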

[8] = NCI Yeast Anticancer Drug Screen. Data for the sgs1 mgt1 strain (AID 161);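 also: 0% = growth of cultures given vehicle only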; conditions: S. cerevisiae sgs1 mgt1 strain, hits give high values
How it was run: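 Test agents were incubated with a DNA-repair-mutant yeast strain. Growth was then read and compared against vehicle-treated controls.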

[9] = NCI Yeast Anticancer Drug Screen. Data for the CLN2oe strain (AID 163);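 also: 0% = growth of vehicle-only control cultures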; conditions: S. cerevisiae CLN2oe strain, hits give high values
How it was run: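 Inhibition relative to vehicle-treated yeast is reported. Cells: strain with genetic alteration in cell-cycle control, grown with compound.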

[10] = NCI Yeast Anticancer Drug Screen. Data for the cln2 rad14 strain (AID 165);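 also: 0% = growth equal to vehicle treated cultures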; conditions: S. cerevisiae cln2 rad14 strain, hits give high values
How it was run: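 Each compound was tested on cln2 rad14 yeast. Inhibition of growth was calculated against vehicle-exposed controls.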

[11] = NCI Yeast Anticancer Drug Screen. Data for the bub3 strain (AID 167); conditions: S. cerevisiae bub3 mutant strain, hits give high values
How it was run: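 Whole-cell yeast assay. The mutant strain was incubated with compounds, and growth inhibition was determined by comparison with vehicle-treated cells.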

[12] = NCI Yeast Anticancer Drug Screen. Data for the wt2 strain (AID 169);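 also: 0% = growth of vehicle-treated yeast cultures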; conditions: S. cerevisiae wt2 strain growth inhibition, hits give high values
How it was run: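 Inhibition of yeast growth was determined after compound treatment, normalised to controls receiving only vehicle.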

[13] = NCI Yeast Anticancer Drug Screen. Data for the mlh1 strain (AID 171);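 also: 0% = growth of vehicle-treated control cultures of the same strain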; conditions: S. cerevisiae mlh1 strain growth inhibition, hits give high values
How it was run: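 Vehicle-normalised growth inhibition of a repair- or checkpoint-altered yeast strain following compound treatment.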

[14] = NCI Yeast Anticancer Drug Screen. Data for the sgs1 strain (AID 173);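 also: 0% = growth of vehicle-only control cultures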; conditions: S. cerevisiae sgs1 mutant, hits give high values
How it was run: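 Screen format: yeast with repair or checkpoint alterations, compound exposure, growth read relative to vehicle.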

[15] = NCI Yeast Anticancer Drug Screen. Data for the mlh1 rad18 strain (AID 175); conditions: S. cerevisiae mlh1 rad18 strain growth inhibition, hits give high values
How it was run: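 Vehicle-treated cultures served as the reference for growth inhibition in a yeast strain carrying DNA damage repair alterations exposed to each compound.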

[16] = NCI Yeast Anticancer Drug Screen. Data for the rad18 strain (AID 177); conditions: S. cerevisiae rad18 mutant growth inhibition, hits give high values
How it was run: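 Test articles were incubated with altered yeast defective in DNA damage repair. Results are given as inhibition of growth versus vehicle.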

[17] = at 5.0 µM (retest, dose inferred, filed as 0.5)
[18] = at 50.0 µM (retest, dose inferred, filed as 5.0)

COc1ccc(C(C#N)=C2C=CC(=NO)C=C2)cc1
growth inhibition ([1]; at 1.2 µM): 11%
growth inhibition ([1]; at 3.7 µM): 34%
growth inhibition ([1]; at 11.0 µM): 89% (active)
growth inhibition ([1]; at 33.0 µM): 96% (active)
growth inhibition ([1]; at 100.0 µM): 96% (active)
growth inhibition ([2]; at 1.2 µM): -1%
growth inhibition ([2]; at 3.7 µM): -2%
growth inhibition ([2]; at 11.0 µM): 14%
growth inhibition ([2]; at 33.0 µM): 96% (active)
growth inhibition ([2]; at 100.0 µM): 97% (active)
growth inhibition ([3]; at 1.2 µM): 42%
growth inhibition ([3]; at 3.7 µM): 70% (active)
growth inhibition ([3]; at 11.0 µM): 90% (active)
growth inhibition ([3]; at 33.0 µM): 93% (active)
growth inhibition ([3]; at 100.0 µM): 93% (active)
growth inhibition ([4]; at 1.2 µM): 0%
growth inhibition ([4]; at 3.7 µM): 18%
growth inhibition ([4]; at 11.0 µM): 88% (active)
growth inhibition ([4]; at 33.0 µM): 97% (active)
growth inhibition ([4]; at 100.0 µM): 91% (active)
growth inhibition ([5]; at 1.2 µM): 18%
growth inhibition ([5]; at 3.7 µM): 38%
growth inhibition [5, 17]: 23%
growth inhibition ([5]; at 11.0 µM): 81% (active)
growth inhibition ([5]; at 33.0 µM): 96% (active)
growth inhibition [5, 18]: 62%
growth inhibition ([5]; at 50.0 µM): 65.4%
growth inhibition ([5]; at 100.0 µM): 95% (active)
growth inhibition ([6]; at 1.2 µM): 1%
growth inhibition ([6]; at 3.7 µM): 16%
growth inhibition [6, 17]: -2%
growth inhibition ([6]; at 11.0 µM): 96% (active)
growth inhibition ([6]; at 33.0 µM): 97% (active)
growth inhibition [6, 18]: 25%
growth inhibition ([6]; at 50.0 µM): 88.2% (active)
growth inhibition ([6]; at 100.0 µM): 98% (active)
growth inhibition ([7]; at 1.2 µM): 13%
growth inhibition ([7]; at 3.7 µM): 19%
growth inhibition ([7]; at 11.0 µM): 83% (active)
growth inhibition ([7]; at 33.0 µM): 96% (active)
growth inhibition ([7]; at 100.0 µM): 82% (active)
growth inhibition [8, 17]: 51%
growth inhibition [8, 18]: 79% (active)
growth inhibition ([8]; at 50.0 µM): 87.7% (active)
growth inhibition ([9]; at 1.2 µM): 7%
growth inhibition ([9]; at 3.7 µM): 11%
growth inhibition ([9]; at 11.0 µM): 58%
growth inhibition ([9]; at 33.0 µM): 55%
growth inhibition ([9]; at 100.0 µM): 68%
growth inhibition [10, 17]: 17%
growth inhibition [10, 18]: 41%
growth inhibition ([10]; at 50.0 µM): 60.3%
growth inhibition ([11]; at 1.2 µM): -1%
growth inhibition ([11]; at 3.7 µM): 7%
growth inhibition [11, 17]: 24%
growth inhibition ([11]; at 11.0 µM): 22%
growth inhibition ([11]; at 33.0 µM): 42%
growth inhibition [11, 18]: 82% (active)
growth inhibition ([11]; at 50.0 µM): 85.8% (active)
growth inhibition ([11]; at 100.0 µM): 72% (active)
growth inhibition ([12]; at 1.2 µM): -9%
growth inhibition ([12]; at 3.7 µM): 42%
growth inhibition ([12]; at 11.0 µM): 84% (active)
growth inhibition ([12]; at 33.0 µM): 99% (active)
growth inhibition ([12]; at 100.0 µM): 99% (active)
growth inhibition ([13]; at 1.2 µM): 8%
growth inhibition ([13]; at 3.7 µM): 29%
growth inhibition ([13]; at 11.0 µM): 66%
growth inhibition ([13]; at 33.0 µM): 97% (active)
growth inhibition ([13]; at 100.0 µM): 95% (active)
growth inhibition ([14]; at 1.2 µM): 5%
growth inhibition ([14]; at 3.7 µM): 32%
growth inhibition ([14]; at 11.0 µM): 87% (active)
growth inhibition ([14]; at 33.0 µM): 99% (active)
growth inhibition ([14]; at 100.0 µM): 98% (active)
growth inhibition [15, 17]: 48%
growth inhibition [15, 18]: 85% (active)
growth inhibition ([15]; at 50.0 µM): 91.5% (active)
growth inhibition ([16]; at 1.2 µM): 11%
growth inhibition ([16]; at 3.7 µM): 38%
growth inhibition ([16]; at 11.0 µM): 90% (active)
growth inhibition ([16]; at 33.0 µM): 97% (active)
growth inhibition ([16]; at 100.0 µM): 96% (active)

Clc1c(Cl)c(Cl)c2c(nnn2C2CCCO2)c1Cl (stereo unspecified)
growth inhibition ([1]; at 1.2 µM): 10%
growth inhibition ([1]; at 3.7 µM): 19%
growth inhibition ([1]; at 11.0 µM): 24%
growth inhibition ([1]; at 33.0 µM): 33%
growth inhibition ([1]; at 100.0 µM): 58%
growth inhibition ([2]; at 1.2 µM): 0%
growth inhibition ([2]; at 3.7 µM): -1%
growth inhibition ([2]; at 11.0 µM): -5%
growth inhibition ([2]; at 33.0 µM): 11%
growth inhibition ([2]; at 100.0 µM): 46%
growth inhibition ([3]; at 1.2 µM): -32%
growth inhibition ([3]; at 3.7 µM): -10%
growth inhibition ([3]; at 11.0 µM): -9%
growth inhibition ([3]; at 33.0 µM): -4%
growth inhibition ([3]; at 100.0 µM): 35%
growth inhibition ([4]; at 1.2 µM): -24%
growth inhibition ([4]; at 3.7 µM): -9%
growth inhibition ([4]; at 11.0 µM): -5%
growth inhibition ([4]; at 33.0 µM): -1%
growth inhibition ([4]; at 100.0 µM): 75% (active)
growth inhibition ([5]; at 1.2 µM): 5%
growth inhibition ([5]; at 3.7 µM): -1%
growth inhibition [5, 17]: 4%
growth inhibition ([5]; at 11.0 µM): 6%
growth inhibition ([5]; at 33.0 µM): 14%
growth inhibition [5, 18]: 38%
growth inhibition ([5]; at 50.0 µM): 78.3% (active)
growth inhibition ([5]; at 100.0 µM): 48%
growth inhibition ([6]; at 1.2 µM): 2%
growth inhibition ([6]; at 3.7 µM): -1%
growth inhibition [6, 17]: 12%
growth inhibition ([6]; at 11.0 µM): 10%
growth inhibition ([6]; at 33.0 µM): 8%
growth inhibition [6, 18]: 48%
growth inhibition ([6]; at 50.0 µM): 85.2% (active)
growth inhibition ([6]; at 100.0 µM): 76% (active)
growth inhibition ([7]; at 1.2 µM): -11%
growth inhibition ([7]; at 3.7 µM): -8%
growth inhibition ([7]; at 11.0 µM): -1%
growth inhibition ([7]; at 33.0 µM): 12%
growth inhibition ([7]; at 100.0 µM): 75% (active)
growth inhibition [8, 17]: -1%
growth inhibition [8, 18]: 80% (active)
growth inhibition ([8]; at 50.0 µM): 78% (active)
growth inhibition ([9]; at 1.2 µM): -11%
growth inhibition ([9]; at 3.7 µM): 1%
growth inhibition ([9]; at 11.0 µM): 0%
growth inhibition ([9]; at 33.0 µM): 9%
growth inhibition ([9]; at 100.0 µM): 33%
growth inhibition [10, 17]: 8%
growth inhibition [10, 18]: 62%
growth inhibition ([10]; at 50.0 µM): 74.8% (active)
growth inhibition ([11]; at 1.2 µM): -7%
growth inhibition ([11]; at 3.7 µM): -8%
growth inhibition [11, 17]: 18%
growth inhibition ([11]; at 11.0 µM): -22%
growth inhibition ([11]; at 33.0 µM): 11%
growth inhibition [11, 18]: 60%
growth inhibition ([11]; at 50.0 µM): 83.2% (active)
growth inhibition ([11]; at 100.0 µM): 50%
growth inhibition ([12]; at 1.2 µM): -14%
growth inhibition ([12]; at 3.7 µM): -2%
growth inhibition ([12]; at 11.0 µM): 6%
growth inhibition ([12]; at 33.0 µM): 60%
growth inhibition ([12]; at 100.0 µM): 97% (active)
growth inhibition ([13]; at 1.2 µM): -5%
growth inhibition ([13]; at 3.7 µM): -2%
growth inhibition ([13]; at 11.0 µM): 4%
growth inhibition ([13]; at 33.0 µM): 30%
growth inhibition ([13]; at 100.0 µM): 85% (active)
growth inhibition ([14]; at 1.2 µM): -30%
growth inhibition ([14]; at 3.7 µM): -13%
growth inhibition ([14]; at 11.0 µM): -1%
growth inhibition ([14]; at 33.0 µM): 12%
growth inhibition ([14]; at 100.0 µM): 83% (active)
growth inhibition [15, 17]: 7%
growth inhibition [15, 18]: 45%
growth inhibition ([15]; at 50.0 µM): 83.8% (active)
growth inhibition ([16]; at 1.2 µM): -15%
growth inhibition ([16]; at 3.7 µM): -4%
growth inhibition ([16]; at 11.0 µM): 2%
growth inhibition ([16]; at 33.0 µM): 14%
growth inhibition ([16]; at 100.0 µM): 54%
